PubChem BioAssay
Activity calls are given as the source filed them. The rule behind the calls is not given here.

What follows are compounds tested against Pantothenate synthetase (Mycobacterium tuberculosis (strain ATCC 25618 / H37Rv)) (UniProt P9WIL5) (assay: Recombinant Mtb pantothenate synthetase (PanC) inhibitors, coupled enzyme, confirmatory (AID 375;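 note: 0% = full reaction with vehicle and 100% = no enzyme background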)). Settings: coupled enzyme assay; at 10 µM, hits give high values.
Pantothenate synthetase (Mycobacterium tuberculosis (strain ATCC 25618 / H37Rv)), sequence (P9WIL5 whole entry, looked up): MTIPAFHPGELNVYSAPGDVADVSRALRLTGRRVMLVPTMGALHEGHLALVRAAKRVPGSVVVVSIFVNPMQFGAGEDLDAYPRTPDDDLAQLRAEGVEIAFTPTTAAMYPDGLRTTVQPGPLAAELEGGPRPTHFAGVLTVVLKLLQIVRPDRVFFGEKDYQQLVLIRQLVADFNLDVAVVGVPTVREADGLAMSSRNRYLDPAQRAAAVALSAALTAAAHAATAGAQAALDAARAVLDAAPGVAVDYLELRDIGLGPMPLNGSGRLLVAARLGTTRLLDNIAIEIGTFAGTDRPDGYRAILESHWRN

Structure (SMILES)	inhibition
CCN(CC)S(=O)(=O)c1ccc2oc(C(=O)O)c(C)c2c1	0% (inactive)
Nc1nc(N2CCN(C/C=C/c3ccccc3)CC2)nc2ccccc12	7% (inactive)
CN(C)C(=O)CSc1nnc([C@H](Cc2c[nH]c3ccccc23)NC(=O)OC(C)(C)C)o1	13% (inactive)
COc1cccc2c(=O)c3c(cnn3C)n(C)c12	0% (inactive)
COC(=O)c1cccc(Oc2nc3c(c(=O)n(C)c(=O)n3C)n2C(C)C)c1	1% (inactive)
Cn1c(C(=O)NCC2CCCO2)cc2c(=O)n(C)c3ccccc3c21 (stereo not given)	0% (inactive)
Cc1nn(C(=O)c2ccoc2C)c(N)c1-c1ccccc1	2% (inactive)
COc1cc(C(=O)N2CCN(C(=O)CC(C)C)CC2)cc(OC)c1OC	0% (inactive)
CC(=O)NC(C)C(=O)OCC(=O)Nc1ccc(Br)cc1 (stereo not given)	0% (inactive)
CCCc1cc(=O)n2[nH]cnc2n1	0% (inactive)
Cc1cc(=O)[nH]c(S/C=C/c2ccccc2)n1	0% (inactive)
C=CCN1C(=O)CS/C1=C(\C#N)S(=O)(=O)c1ccc(C)cc1	0% (inactive)
CCOC(=O)CC(NS(=O)(=O)c1ccc(NC(C)=O)cc1)c1ccc(OCC)cc1 (stereo not given)	5% (inactive)
O=C(O)CCc1ccc(-c2ccc(Br)cc2)n1CC(=O)O	0% (inactive)
COC(=O)CCc1c(C)c(C#N)c2nc3ccccc3n2c1N1CCCC1	0% (inactive)
O=C(CN1C(=O)CC(c2ccco2)Sc2ccccc21)Nc1ccccc1F (stereo not given)	0% (inactive)
CCOC(=O)c1[nH]c2ccccc2c1NC(=O)C(C)(C)C	0% (inactive)
Cc1nnc(NC(=O)c2ccco2)s1	5% (inactive)
Cc1ccc(C)c(SCC(=O)Nc2nnc(-c3ccccc3)o2)c1	10% (inactive)
CCOc1ccc(NC(=O)CSc2nc3cccnc3n2CC)cc1	0% (inactive)

Structure (SMILES)	inhibition
O=S(=O)(c1ccc2nc(Cc3cccc(C(F)(F)F)c3)[nH]c2c1)N1CCOCC1	0% (inactive)
COc1ccc(NS(=O)(=O)c2ccc(NC(C)=O)cc2)cc1OC	0% (inactive)
CCn1c(SCC(=O)N2c3ccccc3CCc3ccccc32)nc2c1c(=O)n(C)c(=O)n2C	1% (inactive)
CCCn1c(SCC(=O)NCCc2ccccc2)nnc1-c1ccccn1	6% (inactive)
CC1CN(C2CCCCC2)c2nc3c(c(=O)[nH]c(=O)n3C)n2C1 (stereo not given)	2% (inactive)
N#CCSc1nc2c(c(C3CC=CCC3)c1C#N)CCC2 (stereo not given)	6% (inactive)
Cc1cc(C(=O)CN2C(=O)c3ccccc3C2=O)c(C)n1Cc1cccs1	0% (inactive)
Cc1ccc(Cn2ncc3c(NCCCN4CCOCC4)ncnc32)cc1	8% (inactive)
COc1ccc(N(CC(=O)N2CCCCC2)S(=O)(=O)c2ccccc2)c(OC)c1	0% (inactive)
Cn1c(CN2CCOCC2)nnc1SCC(=O)NCCc1ccccc1	0% (inactive)
Cc1ccc2cc(C(c3nnnn3CC3CCCO3)N3CCc4ccccc4C3)c(=O)[nH]c2c1 (stereo not given)	0% (inactive)
CC12CN3CC(C)(CN(C1)C3c1cc(Br)ccc1O)C2=O (stereo not given)	0% (inactive)
O=C(O)CC1Sc2nc3ccccc3n2C1=O (stereo not given)	0% (inactive)
CCN(CC)S(=O)(=O)c1ccc(F)cc1	0% (inactive)
CCOC(=O)c1c(C)[nH]c(C(=O)CSc2nc3ccccc3o2)c1C	0% (inactive)
CC(=O)NC(Cc1ccc(C)cc1)C(=O)NC1CCN(C(=O)c2cnccn2)CC1 (stereo not given)	0% (inactive)
COc1ccc(C(=O)Nc2nc(C)c(C(=O)N(C)C)s2)cc1OC	0% (inactive)
CC(=O)N1C(=O)N(C)C2C1N(C(C)=O)C(=O)N2C (stereo not given)	1% (inactive)
CC1CCN(S(=O)(=O)c2ccc3[nH]cc(C(=O)NCCN4CCOCC4)c(=O)c3c2)CC1	0% (inactive)
Cc1cc2ncc(C(=O)Nc3ccccc3)c(C)n2n1	7% (inactive)
